# Measured values taken from PubChem BioAssay AID1259415 (National Center for Advancing Translational Sciences (NCATS), 2018).
# Screen size: about 410,000 compounds; about 18,000 (4.4%) were called active. Roughly 7% stayed inconclusive and do not appear here. Many of the other results were omitted from the sample, so actives are more common in it than they were. Values without a mark were called inactive. No stated cut-off is given here; in the data, active means activity change below about -60%; inconclusive means no clear call, values can overlap the other calls; inactive means above about -39%.
# Assay: qHTS Assay for inhibitors of the human cytomegalovirus (HCMV)
# Details: HFF cells, HCMV-luciferase reporter, 72 h; at 57.5 µM; hits give low values
# Method in brief: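 Two-dose cell screen: HFF monolayers treated with compounds and infected with luciferase-expressing HCMV at 1 PFU/cell, 72 h at 37C, then lysed for luciferase measurement.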
# On the % scale 0 is the no-effect control and ±100 the full control effect.
row,Structure (SMILES),"activity change, negative = inhibition"
1,CN(O)C(=S)c1ccccc1,-97.9% (active)
2,Cc1ccc(C)c(CN2C(=O)c3ccccc3S(=O)c3ccc(C(=O)N4CCOCC4)cc32)c1 (configuration not stated),9.82%
3,CCOC(=O)C1(S(=O)(=O)c2ccc(Cl)cc2)CCN(Cc2ccccc2)CC1,-98.6% (active)
4,CCOC(=O)c1ccc2c(c1)N(Cc1cccc(OC)c1)C(=O)c1ccccc1S2(=O)=O,41.8%
5,COc1ccccc1-n1c(-c2ccc(C)cc2)cn2c3c(=O)n(C)c(=O)n(C)c3nc12,-0.712%
6,CCc1ccc(C(=O)C(C)OC(=O)CN2C(=O)NC3(CCCC3)C2=O)cc1 (configuration not stated),-31.9%
7,COc1ccc(-c2ccc(Nc3ccc(S(=O)(=O)N4CCCC4)cc3)nn2)cc1OC,-67% (active)
8,COCCNC(=O)c1ccc2c(c1)N=C(C)c1cc(C)ccc1S2,-83.7% (active)
9,CC1CN(C(=O)c2cc(COc3c(F)cccc3F)on2)CCN1C (configuration not stated),3.63%
10,CC1=C(c2ccc(Cl)cc2)S(=O)(=O)N=C1N1CCN(c2cc(C)ccc2C)CC1,8.61%
11,Cc1ccc(OCCSc2nc3ccc(NC(=O)COc4ccc(C)cc4)cc3s2)cc1,7.69%
12,COC(=O)c1ccccc1NC(=O)Cn1c(=O)cc(C)c2c(C)nn(-c3cccc(Cl)c3C)c21,-6.78%
13,Cc1cc(N=CC2=C(O)CCCC2=O)no1,2.05%
14,CCOC(=O)c1cccc(NC(=O)Cn2cnc3nc4c(cc3c2=O)CCCC4)c1,4.14%
15,O=C(Nc1ccc(S(=O)(=O)N2CCOCC2)cc1)C1CCN(S(=O)(=O)c2ccc(Cl)cc2)CC1,-78.5% (active)
16,Cc1ccc(Cl)cc1N1CCN(C(=O)C2CCC(CNS(=O)(=O)c3cccs3)CC2)CC1 (configuration not stated),-25.7%
17,O=S(=O)(NCCc1nnc2ccc(SCc3ccc(Cl)cc3Cl)nn12)c1ccccc1,5.81%
18,COc1ccc(OC)c(CCNc2nc3cnc(-c4cccc(Oc5ccccc5)c4)cc3n2C)c1,-30.5%
19,COC(=O)C1=C(C(=O)OC)[C@@H]2N(C)c3ccccc3[C@@]23C[C@@H](C(=O)OC)N(C(C)=O)C3=N1,-27%

row,Structure (SMILES),"activity change, negative = inhibition"
1,O=C(c1[nH]ncc1-c1ccc(Cl)cc1)C1CO1 (configuration not stated),-78.7% (active)
2,CCOc1ccc2oc(=O)cc(CN3CCN(C(=O)c4ccc(F)cc4)CC3)c2c1,-25.5%
3,CCOC(=O)C1(Cc2cccc(OC)c2)CCN(C(C)COC)CC1 (configuration not stated),-7.28%
4,C=CCNc1nc(N)c([N+](=O)[O-])c(NC2CCCCC2)n1,-9.3%
5,CCCOc1cccc(C(=O)NCCCNC(=O)c2cccnc2)c1,-8.85%
6,Cc1ccccc1OCc1nc2c3cnn(-c4ccccc4F)c3ncn2n1,2.88%
7,CCOC(=O)c1c(NC(=O)c2cc(CC)on2)sc(C(C)=O)c1C,0.462%
8,O=C(NNC(=O)C(O)c1ccccc1)NC1CCCCC1 (configuration not stated),-11.7%
9,Cn1c(N)c(C(=O)COC(=O)c2ccc3ccccc3c2)c(=O)n(C)c1=O,7.39%
10,Cc1cccc(NC(=O)c2ccc(COc3ccccc3[N+](=O)[O-])o2)n1,-4.62%
11,COC(=O)C(O)(c1ccc(NC(=O)c2ccco2)c(OC)c1)C(F)(F)F (configuration not stated),14.6%
12,O=C(/C=C/c1ccc([N+](=O)[O-])o1)NNC(=O)c1ccc(F)cc1,-99.5% (active)
13,CCC(C)NC(=O)c1nn(C)c(=O)c2ccccc12 (configuration not stated),29.9%
14,COc1ccc(OC)c(NC(=O)Cn2c(=O)n(Cc3ccccc3)c(=O)c3ccccc32)c1,-3.04%
15,COC(=O)CCCCCN1C(=O)NC(c2ccc(-c3ccccc3)cc2)C(C(=O)OCc2ccccc2)=C1C (configuration not stated),19.6%
16,COc1cccc(-c2n[nH]c3c2C(c2cccc(O)c2)N(C)C3=O)c1 (configuration not stated),179%
17,C/C(=N/NS(=O)(=O)c1ccccc1)c1ccc(NC(=O)C(F)(F)F)cc1,0.908%
18,CCCC(O)(CCC)C(=O)NN(C(=O)CCl)c1cccc(C)c1,-101% (active)
19,COc1ccc(/C=C2/C(=O)N(c3ccccc3)N=C2C)c(OC)c1,67.9%

row,Structure (SMILES),"activity change, negative = inhibition"
1,O=C(NCc1cccnc1)c1ccc(CS(=O)(=O)c2ccc(Br)cc2)o1,-24.5%
2,CCN(CC)S(=O)(=O)c1ccc(C)c(NC(=O)COc2ccc(Br)cc2Cl)c1,24.1%
3,COc1cccc(CNn2cn[nH]c2=S)c1OCc1ccccc1,-23.6%
4,Cc1c(Cl)cccc1NC(=O)c1noc2c1CCCC2,-4.84%
5,CCOc1ccc(N(CC)C(=O)c2noc3c2COc2ccc(C)cc2-3)cc1,-7.27%
6,Cc1ccc(-c2onc(C)c2C)cc1S(=O)(=O)Nc1ccccn1,52.8%
7,Cc1ccc(OCCOCCOc2ccc(Br)cc2/C=N\NC(=O)c2ccncc2)cc1,-1.54%
8,CCOC(=O)C1CCN(c2nc3c(S(=O)(=O)c4ccc(CC)cc4)nnn3c3ccc(Cl)cc23)CC1,10.1%
9,CC(=O)N1Cc2cc(C(=O)NCc3cccc(F)c3)nc(-c3cccc(C4=CCCCC4)c3)c2[C@H]1CCO,3.64%
10,COc1ccc(C(F)(F)F)cc1NC(=O)c1sc2nc(-c3cccs3)ccc2c1N,14.5%
11,O=C(/C=C/c1ccccc1)N1CCN(Cc2cc(=O)n3nc(-c4ccccc4F)sc3n2)CC1,34.4%
12,Cn1c(=O)c2c(nc(SCC(=O)Nc3ccc(F)cc3)n2Cc2ccccc2)n(C)c1=O,5.41%
13,CCOC(=O)c1cc2c(=O)n3ccccc3nc2n(Cc2ccco2)c1=NC(=O)c1ccc(F)cc1,-0.814%
14,COc1ccc(Nc2cc(C)nc(-n3nc(C)cc3C)n2)cc1,-84.3% (active)
15,O=C(CSc1nc2c(c(=O)[nH]1)CN(Cc1ccc(F)cc1)CC2)Nc1ccccc1Cl,-10.3%
16,C=Cc1ccc(C(=O)N2CCCC(CCC(=O)N3CCN(c4ccccn4)CC3)C2)cc1 (configuration not stated),-64.7% (active)
17,O=C(CSc1nnc(-c2ccncc2)n1-c1ccccc1)Nc1ccc(Cl)c(Cl)c1,-5.77%
18,COc1ccc(N2CCN(C(=O)[C@@H](NC(=O)c3cc(OC)cc(OC)c3)C(C)C)CC2)cc1,-2.95%
19,CCOC(=O)C(C)n1cnc2scc(-c3ccc(C)c(C)c3)c2c1=O (configuration not stated),-39.3%
